# From the supplement of paper PMC8728848
# Shown is part of a subset that was picked to be rich in the strongest signals.
# B1: SAOUHSC 00176 (Staphylococcus aureus) (protein)
# chain: MSKILKCITLAVVMLLIVTACGPNRSKEDIDKALNKDNSKDKPNQLTMWVDGDKQMAFYKKITDQYTKKTGIKVKLVNIGQNDQLENISLDAPAGKGPDIFFLAHDNTGSAYLQGLAAEIKLSKDELKGFNKQALKAMNYDNKQLALPAIVETTALFYNKKLVKNAPQTLEEVEANAAKLTDSKKKQYGMLFDAKNFYFNYPFLFGNDDYIFKKNGSEYDIHQLGLNSKHVVKNAERLQKWYDKGYLPKAATHDVMIGLFKEGKVGQFVTGPWNINEYQETFGKDLGVTTLPTDGGKPMKPFLGVRGWYLSEYSKHKYWAKDLMLYITSKDTLQKYTDEMSEITGRVDVKSSNPNLKVFEKQARHAEPMPNIPEMRQVWEPMGNASIFISNGKNPKQALDEATNDITQNIKILHPSQNDKKGD
# Columns and labels:
# Assay in all cases: glycan array binding signal (z-score within array); higher = stronger binding
# Conditions in all cases: glycan notation: IUPAC condensed, linker removed
# [1] = target: Fuc(a1-2)Gal(b1-4)GlcNAc(b1-2)Man(a1-3)[Fuc(a1-2)Gal(b1-4)GlcNAc(b1-2)Man(a1-6)]Man(b1-4)GlcNAc(b1-4)[Fuc(a1-6)]GlcNAc
# Procedure, shortened: (§1)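 The binding signal is a Z-score computed within each array. Data were drawn from 3228 arrays in the Consortium for Functional Glycomics database, restricted to those with a known protein sequence. Scores were averaged over arrays of the same protein sequence at different concentrations or buffers, and over linkers, and negative values can be taken as non-binding.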
# [2] = target: Fuc(a1-2)Gal(b1-4)[Fuc(a1-3)]GlcNAc(b1-2)[Fuc(a1-2)Gal(b1-4)[Fuc(a1-3)]GlcNAc(b1-4)]Man(a1-3)[Fuc(a1-2)Gal(b1-4)[Fuc(a1-3)]GlcNAc(b1-2)Man(a1-6)]Man(b1-4)GlcNAc(b1-4)GlcNAc
# Procedure, shortened: as §1
# [3] = target: Fuc(a1-3)[Gal3S(b1-4)]GlcNAc
# Procedure, shortened: as §1
# [4] = target: Fuc(a1-3)[Gal3S(b1-4)]GlcNAc6S
# Procedure, shortened: as §1
# [5] = target: Fuc(a1-3)[GalNAc(b1-4)]GlcNAc
# Procedure, shortened: as §1
# Gal(a1-3)Gal(b1-3)GlcNAc = target: Gal(a1-3)Gal(b1-3)GlcNAc
# Procedure, shortened: as §1
# [6] = target: Gal(a1-3)Gal(b1-3)GlcNAc(b1-2)Man(a1-3)[Gal(a1-3)Gal(b1-3)GlcNAc(b1-2)Man(a1-6)]Man(b1-4)GlcNAc(b1-4)GlcNAc
# Procedure, shortened: as §1
# [7] = target: Gal(a1-3)Gal(b1-3)GlcNAc(b1-3)GalNAc
# Procedure, shortened: as §1
# Gal(a1-4)GlcNAc = target: Gal(a1-4)GlcNAc
# Procedure, shortened: as §1
# Gal(b1-2)Gal = target: Gal(b1-2)Gal
# Procedure, shortened: as §1
# [8] = target: Gal(b1-3)GlcNAc(a1-6)Gal(b1-4)GlcNAc
# Procedure, shortened: as §1
# [9] = target: Gal(b1-3)GlcNAc(b1-2)Man(a1-3)[Gal(b1-3)GlcNAc(b1-2)Man(a1-6)]Man(b1-4)GlcNAc(b1-4)GlcNAc
# Procedure, shortened: as §1
# [10] = target: Gal(b1-3)GlcNAc(b1-3)Gal(b1-4)GlcNAc(b1-2)Man(a1-3)[Gal(b1-3)GlcNAc(b1-3)Gal(b1-4)GlcNAc(b1-2)Man(a1-6)]Man(b1-4)GlcNAc(b1-4)GlcNAc
# Procedure, shortened: as §1
# [11] = target: Gal(b1-3)GlcNAc(b1-3)GalNAc
# Procedure, shortened: as §1
# [12] = target: Gal(b1-4)GlcNAc(b1-2)Man(a1-3)Man(b1-4)GlcNAc(b1-4)GlcNAc
# Procedure, shortened: as §1
# [13] = target: Gal(b1-4)GlcNAc(b1-2)Man(a1-3)[Man(a1-6)]Man(b1-4)GlcNAc(b1-4)GlcNAc
# Procedure, shortened: as §1
# [14] = target: Gal(b1-4)GlcNAc(b1-2)[Gal(b1-4)GlcNAc(b1-4)]Man(a1-3)[GlcNAc(b1-4)][Gal(b1-4)GlcNAc(b1-2)Man(a1-6)]Man(b1-4)GlcNAc(b1-4)GlcNAc
# Procedure, shortened: as §1
# [15] = target: Gal(b1-4)GlcNAc(b1-3)Gal(b1-4)GlcNAc(b1-2)Man(a1-3)[Gal(b1-4)GlcNAc(b1-3)Gal(b1-4)GlcNAc(b1-2)Man(a1-6)]Man(b1-4)GlcNAc(b1-4)GlcNAc
# Procedure, shortened: as §1
# [16] = target: Gal(b1-4)GlcNAc(b1-3)Gal(b1-4)GlcNAc(b1-2)[Gal(b1-4)GlcNAc(b1-3)Gal(b1-4)GlcNAc(b1-6)]Man(a1-6)[Gal(b1-4)GlcNAc(b1-3)Gal(b1-4)GlcNAc(b1-2)Man(a1-3)]Man(b1-4)GlcNAc(b1-4)GlcNAc
# Procedure, shortened: as §1
# [17] = target: GalNAc(a1-3)GalNAc(b1-3)Gal(a1-4)Gal(b1-4)GlcNAc
# Procedure, shortened: as §1
# GalNAc(b1-4)Gal(b1-4)Glc = target: GalNAc(b1-4)Gal(b1-4)Glc
# Procedure, shortened: as §1
# [18] = target: GalNAc(b1-4)GlcNAc(b1-3)GalNAc(b1-4)GlcNAc
# Procedure, shortened: as §1
# GalNAc(b1-4)GlcNAc6S = target: GalNAc(b1-4)GlcNAc6S
# Procedure, shortened: as §1
# GalNAc3S(b1-4)GlcNAc3S = target: GalNAc3S(b1-4)GlcNAc3S
# Procedure, shortened: as §1
# Glc(a1-4)Glc = target: Glc(a1-4)Glc
# Procedure, shortened: as §1
# [19] = target: Glc(a1-4)Glc(a1-4)Glc(a1-4)Glc
# Procedure, shortened: as §1
# [20] = target: GlcNAc(b1-3)Gal(b1-3)GalNAc
# Procedure, shortened: as §1
binder,measurement,setting,value
B1,glycan array binding signal (z-score),[1],0.688
same,glycan array binding signal (z-score),[2],0.546
same,glycan array binding signal (z-score),[3],-0.097
same,glycan array binding signal (z-score),[4],-0.175
same,glycan array binding signal (z-score),[5],-0.119
same,glycan array binding signal (z-score),Gal(a1-3)Gal(b1-3)GlcNAc,-0.106
same,glycan array binding signal (z-score),[6],0.584
same,glycan array binding signal (z-score),[7],-0.107
same,glycan array binding signal (z-score),Gal(a1-4)GlcNAc,-0.034
same,glycan array binding signal (z-score),Gal(b1-2)Gal,-0.068
same,glycan array binding signal (z-score),[8],-0.122
same,glycan array binding signal (z-score),[9],1.06
same,glycan array binding signal (z-score),[10],-0.007
same,glycan array binding signal (z-score),[11],-0.105
same,glycan array binding signal (z-score),[12],-0.068
same,glycan array binding signal (z-score),[13],1.03
same,glycan array binding signal (z-score),[14],0
same,glycan array binding signal (z-score),[15],0.017
same,glycan array binding signal (z-score),[16],0.619
same,glycan array binding signal (z-score),[17],-0.027
same,glycan array binding signal (z-score),GalNAc(b1-4)Gal(b1-4)Glc,0.067
same,glycan array binding signal (z-score),[18],-0.092
same,glycan array binding signal (z-score),GalNAc(b1-4)GlcNAc6S,-0.057
same,glycan array binding signal (z-score),GalNAc3S(b1-4)GlcNAc3S,-0.084
same,glycan array binding signal (z-score),Glc(a1-4)Glc,4.5
same,glycan array binding signal (z-score),[19],23.6
same,glycan array binding signal (z-score),[20],-0.061
